Experimental data as given in PubChem BioAssay (NCATS).
Results filed as inconclusive are left out. Activity calls are given as the source filed them. The call rests on the fitted dose curve; in most records, active means well fitted curve in the direction sought with a large enough effect; inconclusive means small, poorly fitted or top-dose-only effect, or another doubt; inactive means no such curve, though single readings can be large; an effect the other way counts as inactive or inconclusive.

Assays:
[1] = qHTS of pediatric cancer cell lines to identify multiple opportunities for drug repurposing: Primary screen for TC32 cells (AID 1347089); further: nearly all actives have a fitted effect of over 60% in size
Summary of the method: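 A viability screen of TC32 cells was run over 48 h, with primary MIPE doses spanning 0.78 nM–46 µM and NPC doses 0.59 nM–46 µM. ATP luminescence (CellTiter-Glo) served as the read-out.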

[2] = qHTS of pediatric cancer cell lines to identify multiple opportunities for drug repurposing: Primary screen for SJ-GBM2 cells (AID 1347091)
Summary of the method: (§1)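 Cell viability, CellTiter-Glo luminescence; 500-1,000 cells/well, 8- or 11-point titration, 48 h compound exposure at 37 degrees C, 5% CO2. Controls: DMSO neutral, bortezomib 2.3 µM final as positive.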

[3] = qHTS of pediatric cancer cell lines to identify multiple opportunities for drug repurposing: Primary screen for A673 cells (AID 1347092); further: nearly all actives have a fitted effect of over 45% in size
Summary of the method: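 Titration-based qHTS on A673 cells: MIPE compounds spanned 11 points (0.78 nM to 46 µM final), NPC compounds 8 points (0.59 nM to 46 µM final). Viability after 48 h was measured by ATP luminescence.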

[4] = qHTS of pediatric cancer cell lines to identify multiple opportunities for drug repurposing: Primary screen for SK-N-MC cells (AID 1347093)
Summary of the method: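 Metabolically active cells were quantified by ATP-dependent luminescence (CellTiter-Glo, 15 min at room temperature) following 48 h treatment. Cells had been plated at 500-1,000 per well and settled for 5 h beforehand.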

[5] = qHTS of pediatric cancer cell lines to identify multiple opportunities for drug repurposing: Primary screen for BT-37 cells (AID 1347094)
Summary of the method: (§2)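 ATP-based luminescence (CellTiter-Glo) quantifies viability after a 48-hour exposure. Compounds are dosed across 8 or 11 final concentrations; DMSO and 2.3 µM bortezomib serve as controls.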

[6] = qHTS of pediatric cancer cell lines to identify multiple opportunities for drug repurposing: Primary screen for NB-EBc1 cells (AID 1347095)
Summary of the method: as §2

[7] = qHTS of pediatric cancer cell lines to identify multiple opportunities for drug repurposing: Primary screen for U-2 OS cells (AID 1347096); further: nearly all actives have a fitted effect of over 50% in size
Summary of the method: (§3)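 Cells (500-1,000/well) rested 5 h, then received compounds for 48 h; metabolically active cells were measured by CellTiter-Glo luminescence. Final concentrations spanned up to 46 µM (MIPE, 11-point) or 0.59 nM-46 µM (NPC, 8-point) in primary screens, 11-point in follow-ups.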

[8] = qHTS of pediatric cancer cell lines to identify multiple opportunities for drug repurposing: Primary screen for Saos-2 cells (AID 1347097); further: nearly all actives have a fitted effect of over 40% in size
Summary of the method: as §2

[9] = qHTS of pediatric cancer cell lines to identify multiple opportunities for drug repurposing: Primary screen for SK-N-SH cells (AID 1347098); further: nearly all actives have a fitted effect of over 65% in size
Summary of the method: as §3

[10] = qHTS of pediatric cancer cell lines to identify multiple opportunities for drug repurposing: Primary screen for NB1643 cells (AID 1347099); further: nearly all actives have a fitted effect of over 50% in size
Summary of the method: as §2

[11] = qHTS of pediatric cancer cell lines to identify multiple opportunities for drug repurposing: Primary screen for LAN-5 cells (AID 1347100)
Summary of the method: as §3

[12] = qHTS of pediatric cancer cell lines to identify multiple opportunities for drug repurposing: Primary screen for BT-12 cells (AID 1347101); further: nearly all actives have a fitted effect of over 25% in size
Summary of the method: as §3

[13] = qHTS of pediatric cancer cell lines to identify multiple opportunities for drug repurposing: Primary screen for Rh18 cells (AID 1347102); further: nearly all actives have a fitted effect of over 65% in size
Summary of the method: as §3

[14] = qHTS of pediatric cancer cell lines to identify multiple opportunities for drug repurposing: Primary screen for OHS-50 cells (AID 1347103); further: nearly all actives have a fitted effect of over 40% in size
Summary of the method: as §3

[15] = qHTS of pediatric cancer cell lines to identify multiple opportunities for drug repurposing: Primary screen for RD cells (AID 1347104); further: nearly all actives have a fitted effect of over 55% in size
Summary of the method: as §2

[16] = qHTS of pediatric cancer cell lines to identify multiple opportunities for drug repurposing: Primary screen for control Hh wild type fibroblast cells (AID 1347106); further: nearly all actives have a fitted effect of over 55% in size
Summary of the method: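 Viability after 48 h compound treatment at 37C, 500-1,000 cells/well, read as ATP luminescence with CellTiter-Glo. Primary screens used 11-point (MIPE, 0.78 nM-46 µM) or 8-point (NPC, 0.59 nM-46 µM) final concentrations; follow-up screens used 11-point dilutions.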

[17] = qHTS of pediatric cancer cell lines to identify multiple opportunities for drug repurposing: Primary screen for DAOY cells (AID 1347090); further: nearly all actives have a fitted effect of over 55% in size
Summary of the method: as §1

[18] = qHTS of pediatric cancer cell lines to identify multiple opportunities for drug repurposing: Primary screen for MG 63 (6-TG R) cells (AID 1347105); further: nearly all actives have a fitted effect of over 50% in size
Summary of the method: as §2

Measured: Potency
Potency means the concentration at half of the fitted maximal effect.

Nc1ccc(C(=O)c2cc3c(ccc4ccccc43)[nH]2)cc1
inactive: [7] | [13] | [16]
active: [1] 7390 nM | [2] 2350 nM | [3] 2960 nM | [4] 2090 nM | [5] 7690 nM | [6] 1660 nM | [8] 2350 nM | [9] 7640 nM | [10] 16600 nM | [11] 833 nM | [12] 9680 nM | [14] 10900 nM | [15] 5900 nM

CN1CCN(c2cc(C(=O)Nc3ccc4c(c3)-c3c(c(C(N)=O)nn3-c3ccc(F)cc3)CC4)c(Cl)cn2)CC1
active: [17] 11800 nM | [3] 2350 nM | [5] 24300 nM | [7] 23500 nM | [8] 16600 nM | [9] 7640 nM | [10] 1180 nM | [11] 16600 nM | [12] 30600 nM | [13] 20900 nM | [14] 24300 nM | [15] 16600 nM | [18] 23500 nM | [16] 20900 nM
inactive: [1]

O=C(Cc1ccc(-c2ccc(OCCN3CCOCC3)cc2)cn1)NCc1ccccc1
active: [1] 117 nM | [2] 18.7 nM | [3] 23.5 nM | [4] 26.4 nM | [5] 68.5 nM | [6] 14.8 nM | [7] 3720 nM | [8] 14.8 nM | [9] 6810 nM | [10] 83.3 nM | [11] 9.3 nM | [12] 38.5 nM | [13] 13200 nM | [14] 30.6 nM | [15] 52.6 nM | [18] 23.5 nM

NC(=O)Nc1cc(-c2cccc(F)c2)sc1C(=O)N[C@H]1CCCNC1
active: [1] 2340 nM | [2] 235 nM | [3] 187 nM | [4] 37.2 nM | [5] 485 nM | [6] 296 nM | [7] 935 nM | [8] 1320 nM | [9] 1710 nM | [10] 526 nM | [11] 469 nM | [14] 172 nM | [15] 3720 nM | [18] 7430 nM

CCCCN1CCC(CNC(=O)c2c3n(c4ccccc24)CCCO3)CC1
inactive: [1]
active: [17] 1870 nM | [3] 1480 nM | [4] 4690 nM | [6] 13200 nM | [9] 15200 nM | [15] 4690 nM | [18] 935 nM | [16] 1180 nM

CCCn1c(=O)c2[nH]c(-c3cnn(Cc4cccc(C(F)(F)F)c4)c3)nc2n(CC)c1=O
inactive: [1] | [17] | [7] | [9] | [10] | [11] | [16]

NC(=O)c1cccc2cn(-c3ccc([C@@H]4CCCNC4)cc3)nc12
inactive: [17] | [9] | [12] | [13] | [18] | [16]
active: [1] 20800 nM | [3] 1870 nM | [4] 8330 nM | [6] 6620 nM | [10] 20900 nM | [11] 11800 nM

COc1cc(Nc2ncc(F)c(Nc3ccc4c(n3)N(COP(=O)(O)O)C(=O)C(C)(C)O4)n2)cc(OC)c1OC
active: [2] 1480 nM | [3] 2960 nM | [4] 1320 nM | [6] 935 nM | [7] 4690 nM | [8] 1180 nM | [9] 4290 nM | [10] 187 nM | [11] 1870 nM | [13] 1870 nM | [14] 1220 nM | [15] 3320 nM | [18] 935 nM
inactive: [1] | [5] | [16]

CC(NCc1ccc2c(c1)nc(NC(=O)c1ccc(-c3cn[nH]c3)s1)n2CC(C)(C)O)C(C)(C)C (configuration not stated)
active: [1] 2620 nM | [2] 296 nM | [3] 187 nM | [4] 743 nM | [5] 485 nM | [6] 418 nM | [7] 1180 nM | [8] 743 nM | [9] 961 nM | [10] 372 nM | [11] 132 nM | [12] 968 nM | [13] 1660 nM | [14] 485 nM | [18] 2350 nM | [16] 2350 nM

C1=CCOCc2cc(ccc2OCCN2CCCC2)Nc2nccc(n2)-c2cccc(c2)OCC1
active: [1] 14700 nM | [17] 14800 nM | [3] 2350 nM | [5] 12200 nM | [6] 7430 nM | [8] 5260 nM | [9] 7640 nM | [10] 7430 nM | [11] 2640 nM | [12] 7690 nM | [14] 2170 nM | [15] 11800 nM | [18] 11800 nM
inactive: [7]

C[C@@H]1COC(Nc2ccc3ncnc(Nc4ccc(OCc5nccs5)c(Cl)c4)c3c2)=N1
inactive: [1]
active: [17] 935 nM | [3] 935 nM | [4] 2350 nM | [5] 24300 nM | [6] 2640 nM | [8] 29600 nM | [10] 4690 nM | [11] 16600 nM | [12] 24300 nM | [14] 21700 nM | [15] 14800 nM
